From PubChem BioAssay AID1159580 (chemical genetic matrix, 2015)
Screen size: about 5,500 compounds; about 2,000 (36%) were called active. Roughly 18% stayed inconclusive and do not appear here. Some of the results follow. Unmarked numbers belong to inactive results. Rule as the data show it: active = normalized growth mostly below about 0.91 (no sharp cut-off); inconclusive = no clear call, values can overlap the other calls; inactive = mostly above about 0.92.

Experiment: chemical genetic growth profiling, strain panel (AID 1159580);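 also: tested at 20 µM; growth read once vehicle control cultures reached saturation at 30 °C; 1 = growth at the plate median or of vehicle wells; lower values mean less growth of the strain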
Settings: growth OD
[1] = S. cerevisiae deletion strains, locus YAL013W, strain DEP1, active compounds read low
[2] = S. cerevisiae deletion strains, locus YBR229C, strain ROT2, active compounds read low
[3] = S. cerevisiae deletion strains, locus YDL101C, strain DUN1, active compounds read low
[4] = S. cerevisiae deletion strains, locus YDL134C, strain PPH21, active compounds read low
[5] = S. cerevisiae deletion strains, locus YEL061C, strain CIN8, active compounds read low
[6] = S. cerevisiae deletion strains, locus YGR078C, strain PAC10, active compounds read low
[7] = S. cerevisiae deletion strains, locus YHR030C, strain SLT2, active compounds read low
[8] = S. cerevisiae deletion strains, locus YHR087W, strain rtc3, active compounds read low
[9] = S. cerevisiae deletion strains, locus YJL187C, strain SWE1, active compounds read low
[10] = S. cerevisiae deletion strains, locus YJR043C, strain POL32, active compounds read low
[11] = S. cerevisiae deletion strains, locus YJR075W, strain HOC1, active compounds read low
[12] = S. cerevisiae deletion strains, locus YLR039C, strain RIC1, active compounds read low
[13] = S. cerevisiae deletion strains, locus YLR058C, strain SHM2 (second series), active compounds read low
[14] = S. cerevisiae deletion strains, locus YLR085C, strain ARP6, active compounds read low
[15] = S. cerevisiae deletion strains, locus YLR262C, strain YPT6, active compounds read low
[16] = S. cerevisiae deletion strains, locus YML094W, strain GIM5, active compounds read low
[17] = S. cerevisiae deletion strains, locus YMR219W, strain ESC1, active compounds read low
[18] = S. cerevisiae deletion strains, locus YMR263W, strain SAP30, active compounds read low
[19] = S. cerevisiae deletion strains, locus YNL153C, strain GIM3, active compounds read low
[20] = S. cerevisiae deletion strains, locus YNL298W, strain CLA4 (second series), active compounds read low
[21] = S. cerevisiae deletion strains, locus YNL322C, strain KRE1, active compounds read low
[22] = S. cerevisiae deletion strains, locus YNR030W, strain Alg12, active compounds read low
[23] = S. cerevisiae deletion strains, locus YPL055C, strain LGE1, active compounds read low
[24] = S. cerevisiae deletion strains, locus YPL241C, strain CIN2, active compounds read low
[25] = S. cerevisiae deletion strains, locus YPR135W, strain CTF4, active compounds read low
[26] = S. cerevisiae strains, strain wild type, active compounds read low

O=C(O)CCOc1ccc(Cl)cc1
normalized growth [1]: 0.956
normalized growth [2]: 0.795 (active)
normalized growth (S. cerevisiae deletion strains, locus YCL061C, strain MRC1, active compounds read low): 0.825 (active)
normalized growth [3]: 0.901
normalized growth [4]: 1
normalized growth [5]: 0.999
normalized growth [6]: 0.753 (active)
normalized growth [7]: 1.01
normalized growth [8]: 0.729 (active)
normalized growth [9]: 0.837 (active)
normalized growth [10]: 0.913 (active)
normalized growth [11]: 0.64 (active)
normalized growth (S. cerevisiae deletion strains, locus YKL190W, strain CNB1, active compounds read low): 1
normalized growth [12]: 0.979
normalized growth [13]: 0.904 (active)
normalized growth [14]: 1
normalized growth [15]: 0.993
normalized growth [16]: 1.01
normalized growth [17]: 0.838 (active)
normalized growth [18]: 0.859 (active)
normalized growth (S. cerevisiae deletion strains, locus YMR307W, strain GAS1, active compounds read low): 0.895
normalized growth [19]: 0.793 (active)
normalized growth [20]: 1.03
normalized growth [21]: 0.9 (active)
normalized growth [22]: 1
normalized growth [23]: 0.763 (active)
normalized growth [24]: 0.954
normalized growth [25]: 1.11
normalized growth [26]: 1.01

Clc1ccc(OCCOc2ccc(Cl)cc2)cc1
normalized growth [1]: 1.01
normalized growth [2]: 0.99
normalized growth [3]: 1.04
normalized growth [4]: 0.996
normalized growth (S. cerevisiae deletion strains, locus YDR150W, strain NUM1, active compounds read low): 1.01
normalized growth [5]: 0.99
normalized growth [6]: 1.02
normalized growth [7]: 0.978
normalized growth [8]: 0.965
normalized growth [9]: 1.02
normalized growth [10]: 1.04
normalized growth [11]: 0.998
normalized growth [12]: 1.01
normalized growth [13]: 1.01
normalized growth [14]: 1.01
normalized growth [15]: 0.95
normalized growth [16]: 0.971
normalized growth [17]: 1.02
normalized growth [18]: 1.01
normalized growth (S. cerevisiae deletion strains, locus YNL128W, strain TEP1, active compounds read low): 1.01
normalized growth [19]: 1
normalized growth [20]: 0.989
normalized growth [21]: 0.998
normalized growth [22]: 0.983
normalized growth (S. cerevisiae deletion strains, locus YOL006C, strain TOP1, active compounds read low): 0.937
normalized growth [23]: 0.975
normalized growth [24]: 0.986
normalized growth [25]: 1.07
normalized growth [26]: 1.01
